This is an account of results in the supplement of paper PMC10127200.

Where a name gives a salt, the structure may show the parent alone.

In the first assay the test system is A549. As to the kind of experiment: Euclidean distance of Cell Painting phenotypic profile (signed KS, 77 features) to DMSO centroid (dimensionless distance); 5 or 10 uM (library dependent); higher = stronger phenotypic change vs DMSO (phenoactivity). The settings on record: 48 h. The essentials: (§1)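 Stained cells were imaged confocally at 20X with 9 fields per well, after 48 h of exposure to library compounds at 10 or 5 uM (set by library; 0.1% DMSO final). The cells were five cancer lines and a healthy fibroblast line. From the images, Harmony extracted 77 features, each expressed as a signed Kolmogorov-Smirnov statistic relative to same-plate vehicle wells. Phenoactivity is measured as Euclidean distance to the median vehicle profile, using plate-position-corrected, correlation-weighted profiles averaged across replicates at the top dose.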
For `O=c1cc(-c2ccc(O)cc2)oc2cc(O)cc(O)c12` [Apigenin], the Euclidean distance was 0.946.

Consider `CC(C)NCC(O)COc1cccc2[nH]ccc12` (stereo not drawn) [Pindolol], for which the Euclidean distance is 0.858.

Compound `COC(=O)C1=C(C)NC(C)=C(C(=O)OC2CCCN(Cc3ccccc3)C2)C1c1cccc([N+](=O)[O-])c1` (stereo not drawn) [Benidipine HCl] gave an Euclidean distance of 0.86.

In turn, `CCc1cc(/C(C)=N/OCc2ccc(C3CCCCC3)c(C(F)(F)F)c2)ccc1CN1CC(C(=O)O)C1` [BAF312 (Siponimod)] displayed an Euclidean distance of 1.05.

`O=C(O)c1cccnc1` [Nicotinic Acid] came in with an Euclidean distance of 0.435.

On to `CC(=O)c1ccc(S(=O)(=O)NC(=O)NC2CCCCC2)cc1` [Acetohexamide], for which the Euclidean distance amounted to 0.868.

Regarding `CCOC(=O)[C@H](CCc1ccccc1)N[C@@H](C)C(=O)N1CCC[C@H]1C(=O)O` [Enalapril Maleate], the Euclidean distance is 0.697.

Regarding `C[C@H]1C[C@H]2[C@@H]3CCC4=CC(=O)C=C[C@]4(C)[C@@]3(F)[C@@H](O)C[C@]2(C)[C@@]1(O)C(=O)CO` [Betamethasone], the Euclidean distance was 2.01.

Turning to `O=c1ccc2ccccc2o1` [Coumarin], the Euclidean distance is 0.975.

In turn, `O=C(NC(Cc1cc(=O)[nH]c2ccccc12)C(=O)O)c1ccc(Cl)cc1` (stereo not drawn) [Rebamipide] came in with an Euclidean distance of 1.17.

`COc1ccccc1N1CCN(CC(O)COc2cccc3ccccc23)CC1` (stereo not drawn) [Naftopidil] registered an Euclidean distance of 1.01.

For the compound `CCC[C@@H]1C[C@@H](C(=O)N[C@@H]([C@H]2O[C@H](SC)[C@H](OP(=O)(O)O)[C@@H](O)[C@H]2O)[C@H](C)Cl)N(C)C1` [Clindamycin Phosphate], the Euclidean distance worked out at 0.653.

In the case of `N[C@@H](Cc1c[nH]c2ccccc12)C(=O)O` [L-Tryptophan], the Euclidean distance turned out to be 1.11.

Regarding `Nc1ccc(C(=O)O)c(O)c1` [4-Aminosalicylic acid], the Euclidean distance was found to be 0.798.

`Cc1cc(C)nc(NS(=O)(=O)c2ccc(N)cc2)n1` [Sulfamethazine Sodium Salt] yielded an Euclidean distance of 0.792.

For the compound `Cc1ccc(C(C)C)c(O)c1` [Thymol], the Euclidean distance came out at 1.8.

In the case of `NC(=O)c1cccc(-c2cccc(OC(=O)NC3CCCCC3)c2)c1`, the Euclidean distance turned out to be 0.944.

Consider `O=S(=O)(c1ccccc1)c1cnc2c(N3CCNCC3)cccc2c1`, for which the Euclidean distance is 0.917.

The compound `COc1cc(C(=O)O)ccc1NC(=O)[C@@H]1N[C@@H](CC(C)(C)C)[C@](C#N)(c2ccc(Cl)cc2F)[C@H]1c1cccc(Cl)c1F` [Idasanutlin (RG-7388)] showed an Euclidean distance of 1.57.

The compound `O=c1cc(-c2ccccc2)oc2cc(O)cc(O)c12` [Chrysin] showed an Euclidean distance of 1.09.

`C[C@@H](O[C@H]1OCCN(Cc2n[nH]c(=O)[nH]2)[C@H]1c1ccc(F)cc1)c1cc(C(F)(F)F)cc(C(F)(F)F)c1` [Aprepitant] yielded an Euclidean distance of 1.83.

`c1cnc2cc3c(cc2n1)[C@@H]1CNC[C@H]3C1` [Varenicline Tartrate]: the Euclidean distance worked out at 0.985.

For `Oc1c(Cl)cc(Cl)cc1Sc1cc(Cl)cc(Cl)c1O` [Bithionol], the Euclidean distance stood at 0.588.

In turn, `C[N+](C)(C)CCOC(N)=O` [Carbachol] returned an Euclidean distance of 1.19.

The compound `Nc1ncnc2c1c(-c1cnc3[nH]ccc3c1)nn2C1CCCC1` came in with an Euclidean distance of 5.03.

`NC(=O)NCCC[C@H](N)C(=O)O` [L-Citrulline] had an Euclidean distance of 0.895.

For the compound `CN(C)CCCN1c2ccccc2CCc2ccccc21` [Imipramine HCl], the Euclidean distance turned out to be 0.896.

The compound `CCn1c(=O)c2c(nc(/C=C/c3ccc(OC)c(OC)c3)n2C)n(CC)c1=O` [Istradefylline] displayed an Euclidean distance of 1.5.

As to `CCNC(=O)CC[C@H](N)C(=O)O` [L-Theanine], the Euclidean distance was 1.8.

For `NCCCC[C@H](N[C@@H](CCc1ccccc1)C(=O)O)C(=O)N1CCC[C@H]1C(=O)O` [Lisinopril dihydrate], the Euclidean distance was determined as 0.621.

As to `CN(C)CCOC(c1ccccc1)c1ccccc1.Cn1c(=O)c2[nH]c(Cl)nc2n(C)c1=O` [Dimenhydrinate], the Euclidean distance was 1.

Compound `CC1=C(C(=O)OC(C)C)C(c2cccc([N+](=O)[O-])c2)C(C(=O)OC2CN(C(c3ccccc3)c3ccccc3)C2)=C(N)N1` (stereo not drawn) [Azelnidipine] yielded an Euclidean distance of 3.31.

`COC1CCN(C(=O)c2cc(Cc3n[nH]c(=O)c4ccccc34)ccc2F)CC1` showed an Euclidean distance of 1.25.

In turn, `CCN(CC)CCNC(=O)c1ccc(N)cc1` [Procainamide HCl] gave an Euclidean distance of 1.02.

For `c1ccc2c(Oc3nc(Nc4ccc(N5CCOCC5)cc4)c4ncn(C5CCCCC5)c4n3)cccc2c1` [Purmorphamine], the Euclidean distance stood at 1.81.

For the compound `Cc1nc(C#Cc2ccnc(Cl)c2)c(C)n1-c1ccc(OC(F)(F)F)cc1`, the Euclidean distance was determined as 0.736.

The compound `O=C1[C@H](CC[C@H](O)c2ccc(F)cc2)[C@@H](c2ccc(O)cc2)N1c1ccc(F)cc1` [Ezetimibe] had an Euclidean distance of 1.

Compound `CC1(C)S[C@@H]2[C@H](NC(=O)[C@H](N)c3ccccc3)C(=O)N2[C@H]1C(=O)O` [Ampicillin Trihydrate] returned an Euclidean distance of 1.2.

On to `Cc1ccc(Sc2cncc3sc(C(N)=O)cc23)cc1`, for which the Euclidean distance is 1.05.

The next assay deals with DU145. The assay is described as above. The settings on record: 48 h. The essentials: as §1
As to `O=c1cc(-c2ccc(O)cc2)oc2cc(O)cc(O)c12` [Apigenin], the Euclidean distance is 1.17.

`CC(C)NCC(O)COc1cccc2[nH]ccc12` (stereo not drawn) [Pindolol] yielded an Euclidean distance of 0.721.

`COC(=O)C1=C(C)NC(C)=C(C(=O)OC2CCCN(Cc3ccccc3)C2)C1c1cccc([N+](=O)[O-])c1` (stereo not drawn) [Benidipine HCl] gave an Euclidean distance of 0.823.

The compound `CCc1cc(/C(C)=N/OCc2ccc(C3CCCCC3)c(C(F)(F)F)c2)ccc1CN1CC(C(=O)O)C1` [BAF312 (Siponimod)] registered an Euclidean distance of 1.31.

In the case of `O=C(O)c1cccnc1` [Nicotinic Acid], the Euclidean distance came to 1.08.

Compound `CC(=O)c1ccc(S(=O)(=O)NC(=O)NC2CCCCC2)cc1` [Acetohexamide] had an Euclidean distance of 0.836.

With `CCOC(=O)[C@H](CCc1ccccc1)N[C@@H](C)C(=O)N1CCC[C@H]1C(=O)O` [Enalapril Maleate], the Euclidean distance was found to be 0.694.

The compound `C[C@H]1C[C@H]2[C@@H]3CCC4=CC(=O)C=C[C@]4(C)[C@@]3(F)[C@@H](O)C[C@]2(C)[C@@]1(O)C(=O)CO` [Betamethasone] gave an Euclidean distance of 2.37.

The compound `O=c1ccc2ccccc2o1` [Coumarin] gave an Euclidean distance of 1.08.

The compound `O=C(NC(Cc1cc(=O)[nH]c2ccccc12)C(=O)O)c1ccc(Cl)cc1` (stereo not drawn) [Rebamipide] yielded an Euclidean distance of 1.29.

`COc1ccccc1N1CCN(CC(O)COc2cccc3ccccc23)CC1` (stereo not drawn) [Naftopidil] gave an Euclidean distance of 0.795.

With `CCC[C@@H]1C[C@@H](C(=O)N[C@@H]([C@H]2O[C@H](SC)[C@H](OP(=O)(O)O)[C@@H](O)[C@H]2O)[C@H](C)Cl)N(C)C1` [Clindamycin Phosphate], the Euclidean distance turned out to be 0.924.

As for `N[C@@H](Cc1c[nH]c2ccccc12)C(=O)O` [L-Tryptophan], the Euclidean distance amounted to 0.644.

Regarding `Nc1ccc(C(=O)O)c(O)c1` [4-Aminosalicylic acid], the Euclidean distance was 2.33.

The compound `Cc1cc(C)nc(NS(=O)(=O)c2ccc(N)cc2)n1` [Sulfamethazine Sodium Salt] gave an Euclidean distance of 0.732.

Consider `Cc1ccc(C(C)C)c(O)c1` [Thymol], for which the Euclidean distance stood at 1.2.

In the case of `NC(=O)c1cccc(-c2cccc(OC(=O)NC3CCCCC3)c2)c1`, the Euclidean distance was 0.753.

In the case of `O=S(=O)(c1ccccc1)c1cnc2c(N3CCNCC3)cccc2c1`, the Euclidean distance is 0.761.

The compound `COc1cc(C(=O)O)ccc1NC(=O)[C@@H]1N[C@@H](CC(C)(C)C)[C@](C#N)(c2ccc(Cl)cc2F)[C@H]1c1cccc(Cl)c1F` [Idasanutlin (RG-7388)] displayed an Euclidean distance of 1.55.

`O=c1cc(-c2ccccc2)oc2cc(O)cc(O)c12` [Chrysin] registered an Euclidean distance of 1.1.

`C[C@@H](O[C@H]1OCCN(Cc2n[nH]c(=O)[nH]2)[C@H]1c1ccc(F)cc1)c1cc(C(F)(F)F)cc(C(F)(F)F)c1` [Aprepitant] showed an Euclidean distance of 0.905.

Compound `c1cnc2cc3c(cc2n1)[C@@H]1CNC[C@H]3C1` [Varenicline Tartrate] returned an Euclidean distance of 0.786.

Take `Oc1c(Cl)cc(Cl)cc1Sc1cc(Cl)cc(Cl)c1O` [Bithionol]: the Euclidean distance amounted to 0.524.

`C[N+](C)(C)CCOC(N)=O` [Carbachol] gave an Euclidean distance of 0.687.

Turning to `Nc1ncnc2c1c(-c1cnc3[nH]ccc3c1)nn2C1CCCC1`, the Euclidean distance turned out to be 4.39.

`NC(=O)NCCC[C@H](N)C(=O)O` [L-Citrulline] displayed an Euclidean distance of 1.37.

Regarding `CN(C)CCCN1c2ccccc2CCc2ccccc21` [Imipramine HCl], the Euclidean distance was 1.15.

Take `CCn1c(=O)c2c(nc(/C=C/c3ccc(OC)c(OC)c3)n2C)n(CC)c1=O` [Istradefylline]: the Euclidean distance was 0.734.

`CCNC(=O)CC[C@H](N)C(=O)O` [L-Theanine] came in with an Euclidean distance of 1.57.

Regarding `NCCCC[C@H](N[C@@H](CCc1ccccc1)C(=O)O)C(=O)N1CCC[C@H]1C(=O)O` [Lisinopril dihydrate], the Euclidean distance is 0.821.

`CN(C)CCOC(c1ccccc1)c1ccccc1.Cn1c(=O)c2[nH]c(Cl)nc2n(C)c1=O` [Dimenhydrinate] came in with an Euclidean distance of 1.72.

In turn, `CC1=C(C(=O)OC(C)C)C(c2cccc([N+](=O)[O-])c2)C(C(=O)OC2CN(C(c3ccccc3)c3ccccc3)C2)=C(N)N1` (stereo not drawn) [Azelnidipine] had an Euclidean distance of 1.12.

In turn, `COC1CCN(C(=O)c2cc(Cc3n[nH]c(=O)c4ccccc34)ccc2F)CC1` showed an Euclidean distance of 1.32.

`CCN(CC)CCNC(=O)c1ccc(N)cc1` [Procainamide HCl] had an Euclidean distance of 0.74.

With `c1ccc2c(Oc3nc(Nc4ccc(N5CCOCC5)cc4)c4ncn(C5CCCCC5)c4n3)cccc2c1` [Purmorphamine], the Euclidean distance came out at 0.922.

`Cc1nc(C#Cc2ccnc(Cl)c2)c(C)n1-c1ccc(OC(F)(F)F)cc1` had an Euclidean distance of 0.706.

`O=C1[C@H](CC[C@H](O)c2ccc(F)cc2)[C@@H](c2ccc(O)cc2)N1c1ccc(F)cc1` [Ezetimibe] yielded an Euclidean distance of 3.08.

`CC1(C)S[C@@H]2[C@H](NC(=O)[C@H](N)c3ccccc3)C(=O)N2[C@H]1C(=O)O` [Ampicillin Trihydrate] returned an Euclidean distance of 0.921.

As to `Cc1ccc(Sc2cncc3sc(C(N)=O)cc23)cc1`, the Euclidean distance was 0.78.
